Results filed as inconclusive are left out. Activity calls are given as the source filed them. The calls were made as follows, unless noted: active = hit-call score of the fitted dose curve at least 0.9, where 1 is the maximum; inactive = score below 0.9.
How the values were obtained:
[1] = biological target: Paired box protein Pax-6 (Homo sapiens) (UniProt P26367); test: ATG_Pax6_CIS: Attagene CIS-FACTORIAL HepG2 Assay for human Paired Box 6 (PAX6) (AID 2282956); conditions: HepG2 CIS-FACTORIAL PAX6 reporter transcription, RNA readout; actives raise or lower the signal
Chain of Paired box protein Pax-6 (Homo sapiens) (P26367 whole entry, looked up): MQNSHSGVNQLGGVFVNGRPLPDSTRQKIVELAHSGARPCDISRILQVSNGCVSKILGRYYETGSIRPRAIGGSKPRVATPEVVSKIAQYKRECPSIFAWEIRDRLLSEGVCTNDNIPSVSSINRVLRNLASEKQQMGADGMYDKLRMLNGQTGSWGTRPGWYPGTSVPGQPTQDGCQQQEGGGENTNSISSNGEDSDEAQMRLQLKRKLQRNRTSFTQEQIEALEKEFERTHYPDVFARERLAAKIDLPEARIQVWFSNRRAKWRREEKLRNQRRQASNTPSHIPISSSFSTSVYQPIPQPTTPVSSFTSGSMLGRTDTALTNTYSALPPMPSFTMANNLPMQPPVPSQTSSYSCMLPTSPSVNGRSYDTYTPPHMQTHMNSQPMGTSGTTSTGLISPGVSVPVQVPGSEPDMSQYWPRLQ
Outline: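 Read-out is reporter transcript level, measured by RT-PCR with fluorescent primer extension and capillary electrophoresis after 24 h dosing of transfected HepG2 cells. Activity in either direction fitted relative to DMSO control.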

[2] = ATG_PXRE_CIS: Attagene CIS-FACTORIAL HepG2 Assay for human Pregnane X Receptor Element (PXRE) (AID 2282957); conditions: HepG2 Attagene CIS-FACTORIAL PXRE reporter, mRNA; actives raise or lower the signal
Outline: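 Reporter transcripts under endogenous PXR-responsive cis-regulation quantified from total RNA of transfected HepG2 cells 24 h post-dosing, via RT-PCR with fluorescent primer extension and capillary electrophoresis. Gain or loss of signal fitted against DMSO baseline.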

[3] = ATG_Sox_CIS: Attagene CIS-FACTORIAL HepG2 Assay for human SRY-box transcription factor (SOX) (AID 2282960); conditions: HepG2 Attagene cis-factorial SOX reporter, mRNA; actives raise or lower the signal
Outline: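 Cells were transfected with reporter constructs under cis-regulatory promoters, then exposed to chemicals for 24 h. Reporter transcripts were quantified by fluorescence after RT-PCR and capillary electrophoresis; activity was fitted in both directions against DMSO.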

[4] = ATG_SREBP_CIS: Attagene CIS-FACTORIAL HepG2 Assay for human Sterol Regulatory Element Binding (SREBP) (AID 2282962); conditions: HepG2 Attagene cis-factorial SREBP reporter, mRNA; actives raise or lower the signal
Outline: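 Endogenous SREBP activity read as cis-element-driven reporter transcript in transiently transfected HepG2, 24 h post-dosing; quantified via RT-PCR plus capillary electrophoresis of fluorescent fragments. Gain or loss of signal fitted relative to DMSO baseline.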

[5] = biological target: Signal transducer and activator of transcription 3 (Homo sapiens) (UniProt P40763); test: ATG_STAT3_CIS: Attagene CIS-FACTORIAL HepG2 Assay for human Signal Transducer and Activator of Transcription 3 (STAT3) (AID 2282963); conditions: HepG2, Attagene cis-factorial STAT3 reporter transcription; actives raise or lower the signal
Chain of Signal transducer and activator of transcription 3 (Homo sapiens) (P40763 whole entry, looked up): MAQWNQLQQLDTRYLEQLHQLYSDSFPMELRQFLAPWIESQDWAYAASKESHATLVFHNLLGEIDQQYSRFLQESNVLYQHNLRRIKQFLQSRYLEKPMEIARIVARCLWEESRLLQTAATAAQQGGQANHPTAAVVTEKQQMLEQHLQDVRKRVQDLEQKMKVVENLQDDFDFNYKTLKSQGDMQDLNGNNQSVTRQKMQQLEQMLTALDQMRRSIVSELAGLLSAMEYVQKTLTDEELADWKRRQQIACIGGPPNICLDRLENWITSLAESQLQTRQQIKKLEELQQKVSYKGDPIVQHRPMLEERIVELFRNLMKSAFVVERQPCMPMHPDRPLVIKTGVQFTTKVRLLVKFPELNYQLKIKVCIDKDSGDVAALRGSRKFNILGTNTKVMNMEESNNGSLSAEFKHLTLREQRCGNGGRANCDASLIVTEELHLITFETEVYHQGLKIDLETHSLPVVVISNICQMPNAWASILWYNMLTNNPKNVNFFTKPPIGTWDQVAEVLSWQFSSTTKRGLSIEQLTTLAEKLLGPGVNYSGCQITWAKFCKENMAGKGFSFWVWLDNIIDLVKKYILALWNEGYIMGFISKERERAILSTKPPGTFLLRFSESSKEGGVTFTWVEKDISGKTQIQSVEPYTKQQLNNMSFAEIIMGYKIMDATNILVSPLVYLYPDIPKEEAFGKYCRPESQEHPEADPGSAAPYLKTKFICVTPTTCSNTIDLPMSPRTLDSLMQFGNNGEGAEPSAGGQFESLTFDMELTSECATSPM
Outline: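 Readout is reporter transcript quantified by RT-PCR and capillary electrophoresis, with 6-FAM primer extension and HpaI digestion. Total RNA is taken 24 h after dosing transiently transfected HepG2 carrying cis-regulated reporter units. Bidirectional fit against DMSO.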

[6] = ATG_TA_CIS: Attagene CIS-FACTORIAL HepG2 Assay for human TA Basal Promoter (AID 2282964); conditions: HepG2 Attagene CIS-factorial TA basal promoter reporter; actives raise or lower the signal
Outline: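 Read-out: fluorescent reporter-transcript fragments resolved by capillary electrophoresis after RT-PCR and HpaI digestion. Source: HepG2 cells carrying transiently transfected multi-reporter cis constructs, treated 24 h. Endpoint fitted bidirectionally relative to DMSO.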

[7] = ATG_TCF_b_cat_CIS: Attagene CIS-FACTORIAL HepG2 Assay for human T-Cell-Factor with beta-catenin (TCF/b-cat) (AID 2282965); conditions: HepG2 TCF/beta-catenin cis-reporter transcription, actives raise or lower the signal
Outline: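 Measured: reporter mRNA in HepG2 transiently transfected with cis-promoter reporter units, 24 h after chemical addition. Fitting was bidirectional, DMSO as negative control.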

[8] = ATG_TAL_CIS: Attagene CIS-FACTORIAL HepG2 Assay for human TAL Basal Promoter (AID 2282966); conditions: HepG2 Attagene cis-factorial TAL promoter reporter; actives raise or lower the signal;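 also: background control endpoint measuring basal TAL promoter reporter mRNA not a specific factor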
Outline: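 Background-control endpoint: basal TAL promoter reporter transcripts in transiently transfected HepG2, measured 24 h after dosing. Read-out by RT-PCR with fluorescent primer extension and capillary electrophoresis; gain or loss of signal fitted relative to DMSO.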

[9] = ATG_TGFb_CIS: Attagene CIS-FACTORIAL HepG2 Assay for human Transforming Growth Factor (TGF) (AID 2282967); conditions: HepG2 Attagene CIS TGFb reporter, mRNA transcription; actives raise or lower the signal
Outline: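 Transient MRTU transfection of HepG2 (FuGene 6). Dose 24 h. TriZol RNA, oligo(dT) RT, PCR, 6-FAM primer extension, HpaI cut, CE. Bidirectional fit, DMSO = baseline.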

[10] = ATG_VDRE_CIS: Attagene CIS-FACTORIAL HepG2 Assay for human Vitamin D Receptor Element (VDRE) (AID 2282968); conditions: HepG2 VDRE cis-reporter transcription, actives raise or lower the signal
Outline: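 Readout is VDRE-driven reporter mRNA reflecting endogenous factor activity in human HepG2 cells, sampled 24 h post-dose. Quantification used labelled RT-PCR products separated by capillary electrophoresis; bidirectional analysis relative to DMSO.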

[11] = biological target: X-box-binding protein 1 (Homo sapiens) (UniProt P17861); test: ATG_Xbp1_CIS: Attagene CIS-FACTORIAL HepG2 Assay for human X-box Binding Protein 1 (XBP1) (AID 2282972); conditions: HepG2 XBP1 cis-element reporter, Attagene multiplex; actives raise or lower the signal
Chain of X-box-binding protein 1 (Homo sapiens) (P17861 whole entry, looked up): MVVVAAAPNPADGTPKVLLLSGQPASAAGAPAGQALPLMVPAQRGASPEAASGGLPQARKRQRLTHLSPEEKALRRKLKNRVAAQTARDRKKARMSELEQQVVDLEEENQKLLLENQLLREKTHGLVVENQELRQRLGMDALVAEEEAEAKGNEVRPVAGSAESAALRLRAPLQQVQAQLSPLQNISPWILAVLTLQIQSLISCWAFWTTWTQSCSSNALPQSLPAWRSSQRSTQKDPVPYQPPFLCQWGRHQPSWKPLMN
Outline: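 Reporter transcripts were quantified by RT-PCR with fluorescent primer extension and capillary electrophoresis after 24 h chemical exposure. Cells: transiently transfected HepG2 carrying cis-regulated reporter constructs; data fitted bidirectionally relative to DMSO.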

[12] = ATG_GAL4_TRANS: Attagene TRANS-FACTORIAL HepG2 Assay for GAL4 (Internal Marker) (AID 2282976; active = hit-call score of the fitted dose curve at least 0.9, where 1 is the maximum); conditions: HepG2 Attagene TRANS GAL4 internal marker reporter
Outline: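 In transfected human HepG2 liver cells dosed 24 h, GAL4 reporter mRNA serves as a baseline marker. Detection by RT-PCR with fluorescent capillary electrophoresis, activity fitted upward relative to DMSO.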

[13] = biological target: Transcription factor Sp1 (Homo sapiens) (UniProt P08047); test: ATG_Sp1_CIS: Attagene CIS-FACTORIAL HepG2 Assay for human Specificity Protein 1 (Sp1) (AID 2282961); conditions: HepG2 Sp1 cis-reporter transcription, actives raise or lower the signal
Chain of Transcription factor Sp1 (Homo sapiens) (P08047 whole entry, looked up): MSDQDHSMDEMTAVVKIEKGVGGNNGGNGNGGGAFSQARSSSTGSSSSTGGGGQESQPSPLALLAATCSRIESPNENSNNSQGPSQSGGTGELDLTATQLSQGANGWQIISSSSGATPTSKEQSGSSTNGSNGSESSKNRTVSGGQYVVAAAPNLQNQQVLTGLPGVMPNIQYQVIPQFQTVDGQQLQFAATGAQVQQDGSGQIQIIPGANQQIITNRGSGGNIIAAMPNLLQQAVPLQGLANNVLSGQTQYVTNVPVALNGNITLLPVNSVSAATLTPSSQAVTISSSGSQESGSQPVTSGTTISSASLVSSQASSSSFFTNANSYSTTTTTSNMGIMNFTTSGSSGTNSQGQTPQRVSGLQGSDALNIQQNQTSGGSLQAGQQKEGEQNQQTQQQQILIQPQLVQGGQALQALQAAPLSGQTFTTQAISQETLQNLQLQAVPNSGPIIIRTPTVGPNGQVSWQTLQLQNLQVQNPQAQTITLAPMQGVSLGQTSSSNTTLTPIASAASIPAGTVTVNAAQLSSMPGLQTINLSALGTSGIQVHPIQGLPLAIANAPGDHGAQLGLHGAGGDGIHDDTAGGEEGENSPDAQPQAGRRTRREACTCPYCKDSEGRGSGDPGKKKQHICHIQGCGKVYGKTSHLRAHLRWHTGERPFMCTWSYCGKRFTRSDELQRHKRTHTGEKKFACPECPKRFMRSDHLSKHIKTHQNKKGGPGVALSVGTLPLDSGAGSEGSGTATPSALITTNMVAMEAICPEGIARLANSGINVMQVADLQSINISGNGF
Outline: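 Measures mRNA induction of an Sp1-linked reporter in HepG2 cells 24 h post-dosing. Multiplexed reporters read by RT-PCR and capillary electrophoresis; DMSO serves as negative control and baseline.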

[14] = biological target: Estrogen receptor (Homo sapiens) (UniProt P03372); test: ATG_ERa_TRANS: Attagene TRANS-FACTORIAL HepG2 Assay for human Estrogen Receptor alpha (ERa) (AID 2282970; active = hit-call score of the fitted dose curve at least 0.9, where 1 is the maximum); conditions: HepG2 Attagene TRANS ERa GAL4 reporter, mRNA
Chain of Estrogen receptor (Homo sapiens) (P03372 whole entry, looked up, the tested form may be a part): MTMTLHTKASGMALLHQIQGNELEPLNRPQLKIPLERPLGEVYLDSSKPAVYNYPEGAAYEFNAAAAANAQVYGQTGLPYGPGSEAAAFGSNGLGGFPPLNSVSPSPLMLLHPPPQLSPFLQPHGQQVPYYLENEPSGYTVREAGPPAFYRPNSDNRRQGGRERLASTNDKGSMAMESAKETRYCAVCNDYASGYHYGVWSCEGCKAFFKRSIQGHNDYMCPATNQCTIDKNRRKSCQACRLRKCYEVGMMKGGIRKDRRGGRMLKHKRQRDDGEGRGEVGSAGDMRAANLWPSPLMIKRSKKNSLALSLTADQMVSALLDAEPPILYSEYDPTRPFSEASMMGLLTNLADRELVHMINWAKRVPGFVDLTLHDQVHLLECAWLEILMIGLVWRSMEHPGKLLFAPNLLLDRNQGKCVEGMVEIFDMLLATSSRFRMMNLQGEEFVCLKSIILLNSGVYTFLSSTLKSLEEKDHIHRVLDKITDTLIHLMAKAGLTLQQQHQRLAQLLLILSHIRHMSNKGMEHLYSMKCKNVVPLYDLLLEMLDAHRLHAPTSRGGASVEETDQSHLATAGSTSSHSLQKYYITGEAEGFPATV
Outline: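 Reporter transcripts were measured 24 h after dosing by RT-PCR with fluorescent primer extension and capillary electrophoresis. The system is transiently transfected HepG2 expressing exogenous NR-Gal4 chimeras driving GAL4-UAS reporters; DMSO is the baseline.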

[15] = biological target: Estrogen-related receptor gamma (Homo sapiens) (UniProt P62508); test: ATG_ERRg_TRANS: Attagene TRANS-FACTORIAL HepG2 Assay for human Estrogen-Related Receptor gamma (ERRg) (AID 2282977; active = hit-call score of the fitted dose curve at least 0.9, where 1 is the maximum;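 also: hits increase reporter signal over DMSO so potencies reflect activators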); conditions: HepG2 Attagene TRANS reporter, ERRg transactivation
Chain of Estrogen-related receptor gamma (Homo sapiens) (P62508 whole entry, looked up, the tested form may be a part): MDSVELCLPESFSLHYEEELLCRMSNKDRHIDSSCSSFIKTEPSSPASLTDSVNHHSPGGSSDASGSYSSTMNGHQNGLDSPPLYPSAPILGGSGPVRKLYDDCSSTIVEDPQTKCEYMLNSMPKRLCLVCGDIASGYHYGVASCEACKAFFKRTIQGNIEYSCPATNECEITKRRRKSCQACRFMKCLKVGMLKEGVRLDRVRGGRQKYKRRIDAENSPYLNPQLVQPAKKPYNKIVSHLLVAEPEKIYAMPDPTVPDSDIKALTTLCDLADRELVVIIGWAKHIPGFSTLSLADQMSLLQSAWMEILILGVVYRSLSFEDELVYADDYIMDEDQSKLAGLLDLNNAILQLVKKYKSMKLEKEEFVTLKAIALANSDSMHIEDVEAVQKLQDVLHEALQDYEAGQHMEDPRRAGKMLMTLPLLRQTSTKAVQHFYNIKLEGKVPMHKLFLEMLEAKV
Outline: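 Induction of reporter transcripts through a chimeric NR-Gal4 protein is quantified in transfected human HepG2 liver cells after 24 h chemical exposure, using RT-PCR with capillary electrophoresis detection and DMSO as baseline.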

[16] = biological target: Nuclear receptor subfamily 1 group I member 3 (Homo sapiens) (UniProt Q14994); test: ATG_CAR_TRANS: Attagene TRANS-FACTORIAL HepG2 Assay for human Constitutive Androstane Receptor (CAR) (AID 2282969; active = hit-call score of the fitted dose curve at least 0.9, where 1 is the maximum;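 also: activators raise reporter mRNA above DMSO so AC50 marks induction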); conditions: HepG2 Attagene TRANS-FACTORIAL CAR reporter
Chain of Nuclear receptor subfamily 1 group I member 3 (Homo sapiens) (Q14994 whole entry, looked up, the tested form may be a part): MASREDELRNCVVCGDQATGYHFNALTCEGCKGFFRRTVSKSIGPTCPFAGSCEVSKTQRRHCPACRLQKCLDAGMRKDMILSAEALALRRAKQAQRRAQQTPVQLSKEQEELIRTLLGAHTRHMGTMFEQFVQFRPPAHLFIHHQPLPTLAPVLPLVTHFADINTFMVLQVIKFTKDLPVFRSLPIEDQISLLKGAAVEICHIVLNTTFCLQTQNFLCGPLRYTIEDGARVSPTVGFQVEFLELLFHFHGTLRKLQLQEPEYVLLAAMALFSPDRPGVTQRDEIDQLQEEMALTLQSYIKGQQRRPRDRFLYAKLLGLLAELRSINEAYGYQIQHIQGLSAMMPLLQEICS
Outline: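 Signal is reporter mRNA induction relative to DMSO, measured 24 h after dosing by RT-PCR with fluorescent primer extension and capillary electrophoresis. Human HepG2 liver cells carried transiently transfected chimeric NR-Gal4/GAL4-UAS reporter constructs.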

[17] = ATG_RORE_CIS: Attagene CIS-FACTORIAL HepG2 Assay for human RAR-related Orphan Receptor Element (RORE) (AID 2282959); conditions: HepG2 Attagene cis-factorial RORE reporter, mRNA; actives raise or lower the signal
Outline: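 Multiplexed reporter assay measuring mRNA induction from a cis promoter element in transiently transfected HepG2 cells after 24 h treatment. Detection via RT-PCR and capillary electrophoresis fluorescence; DMSO serves as baseline.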

[18] = ATG_M_19_TRANS: Attagene TRANS-FACTORIAL HepG2 Assay for M19 Transcription Factor (Internal Marker) (AID 2282974; active = hit-call score of the fitted dose curve at least 0.9, where 1 is the maximum); conditions: HepG2 Attagene TRANS-FACTORIAL M19 internal marker reporter
Outline: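 After transfection of HepG2 with GAL4-UAS-driven reporter constructs, cells are dosed for 24 h. Total RNA is reverse-transcribed, reporter sequences PCR-amplified and labelled, then HpaI-digested and sized by capillary electrophoresis.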

[19] = biological target: Steroid hormone receptor ERR1 (Homo sapiens) (UniProt P11474); test: ATG_ERRa_TRANS: Attagene TRANS-FACTORIAL HepG2 Assay for human Estrogen-Related Receptor alpha (ERRa) (AID 2282971; active = hit-call score of the fitted dose curve at least 0.9, where 1 is the maximum); conditions: HepG2 Attagene TRANS reporter, ERRa transactivation
Chain of Steroid hormone receptor ERR1 (Homo sapiens) (P11474 whole entry, looked up, the tested form may be a part): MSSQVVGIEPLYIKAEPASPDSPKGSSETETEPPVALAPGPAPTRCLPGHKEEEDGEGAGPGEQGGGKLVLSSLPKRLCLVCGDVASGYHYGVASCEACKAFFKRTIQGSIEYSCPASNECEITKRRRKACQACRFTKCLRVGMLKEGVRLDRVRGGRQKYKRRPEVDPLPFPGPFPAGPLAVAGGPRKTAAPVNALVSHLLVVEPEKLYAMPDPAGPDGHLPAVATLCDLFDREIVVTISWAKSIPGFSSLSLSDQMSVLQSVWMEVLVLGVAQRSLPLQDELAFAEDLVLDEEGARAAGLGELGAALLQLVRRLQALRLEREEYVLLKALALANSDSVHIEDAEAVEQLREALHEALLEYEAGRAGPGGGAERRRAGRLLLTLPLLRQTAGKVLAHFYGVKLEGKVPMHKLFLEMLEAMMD
Outline: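 Reporter transcripts from ERRa-Gal4 chimera activity measured in transiently transfected human HepG2 cells 24 hours after dosing, using RT-PCR with 6-FAM primer extension, HpaI digestion and capillary electrophoresis; DMSO is baseline.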

Measured: AC50

CC(=O)CC(=O)Nc1ccccc1
not listed: [13] | [14] | [15] | [16] | [17] | [18] | [19]
inactive: all other assays above

CN(C)C(=O)Nc1ccc(Oc2ccc(Cl)cc2)cc1
active: [2] 26.7 µM
not listed: [12] | [14] | [15] | [16] | [17] | [18] | [19]
inactive: all other assays above

Nc1c(Cl)cc(Cl)cc1[N+](=O)[O-]
inactive: [1] | [3] | [13] | [4] | [5] | [6] | [7] | [10] | [14] | [12]
active: [2] 27.7 µM

CC(C)CCCCCCc1ccc(OCCOCCO)cc1
not listed: [3] | [16] | [17] | [18] | [19]
inactive: all other assays above

CC(C)=CCCC(C)CC(=O)O (stereo not given)
active: [2] 27.3 µM
not listed: [3] | [12] | [14] | [15] | [17] | [18] | [19]
inactive: all other assays above

NC(=S)NNC(N)=S
not listed: [3] | [6] | [10] | [14] | [15] | [16] | [19]
inactive: all other assays above

c1ccc(CCc2ccccc2)cc1
active: [2] 26.1 µM | [13] 169 µM
not listed: [3] | [4] | [9] | [14] | [19]
inactive: all other assays above

Cc1ccc(S(=O)(=O)Oc2ccc(N=Nc3ccc(-c4ccc(N=Nc5c(O)ccc6cc(S(=O)(=O)O)cc(S(=O)(=O)O)c56)c(C)c4)cc3C)cc2)cc1
active: [2] 4.91 µM | [9] 40.6 µM | [10] 14.1 µM
not listed: [13] | [14] | [17]
inactive: all other assays above

OCC#CCO
not listed: [9] | [12] | [14] | [15] | [16] | [17] | [18] | [19]
inactive: all other assays above

C=CC(C)(O)CCC=C(C)C (stereo not given)
active: [2] 46.9 µM
not listed: [3] | [14] | [15] | [16] | [17] | [18] | [19]
inactive: all other assays above

O=C(Nc1ccc2c(c1)Cc1ccccc1-2)C(F)(F)F
inactive: [1] | [13] | [5] | [6] | [7] | [8] | [9] | [11] | [12]
active: [2] 27.7 µM | [17] 17.5 µM | [10] 30.5 µM

CC[N+](C)(CC)CC
not listed: [3] | [10] | [13] | [14] | [15] | [16] | [19]
inactive: all other assays above

Reference: PubChem BioAssay (EPA / NIEHS)
